Experimental data as given in the supplement of paper PMC6555819.

Legend:
Test in all cases: PBM binding z-score (relative to random genomic background probes); higher = stronger binding; sequences stand for … in GC…GCGATTGACAGCGTAGAATGAAGG
[1] = system: FXR:RXRa (NR concentration 270 nM, RXRa partner concentration 90 nM)
Summary of the method: (§1)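 Binding z-scores were set against random background probes. The data came from custom Agilent 4×180K protein-binding microarrays carrying double-stranded probes with 34-nt variable regions, incubated 1 h with ligand-free nuclear receptor dimers. Partner-specific antibodies detected binding, and scanned fluorescence was regression-normalized.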

[2] = system: LXRa:RXRa (NR concentration 270 nM, RXRa partner concentration 90 nM)
Summary of the method: as §1

[3] = system: LXRa homodimer (NR concentration 270 nM)
Summary of the method: as §1

[4] = system: LXRb:RXRa (NR concentration 270 nM, RXRa partner concentration 90 nM)
Summary of the method: as §1

[5] = system: LXRb homodimer (NR concentration 270 nM)
Summary of the method: as §1

[6] = system: PPARa:RXRa (NR concentration 270 nM, RXRa partner concentration 90 nM)
Summary of the method: as §1

[7] = system: PPARg:RXRa (NR concentration 180 nM, RXRa partner concentration 90 nM)
Summary of the method: as §1

[8] = system: PPARg:RXRa 270nM:90nM, anti-RXR (NR concentration 270 nM, RXRa partner concentration 90 nM)
Summary of the method: as §1

[9] = system: PPARg:RXRa 30nM:10nM, anti-RXR (NR concentration 30 nM, RXRa partner concentration 10 nM)
Summary of the method: as §1

[10] = system: PPARg:RXRa 90nM:30nM, anti-RXR (NR concentration 90 nM, RXRa partner concentration 30 nM)
Summary of the method: as §1

[11] = system: PPARg:RXRa DBDmut IVT, anti-RXR (DBD mutation: RXRa K156A/R161A, NR concentration 270 nM, RXRa partner concentration 90 nM)
Summary of the method: as §1

[12] = system: PPARg:RXRa IVT, anti-PPARg (NR concentration 270 nM, RXRa partner concentration 90 nM)
Summary of the method: as §1

[13] = system: PPARg DBDmut:RXRa IVT, anti-PPARg (DBD mutation: PPARg1 K132A/R137A, NR concentration 270 nM, RXRa partner concentration 90 nM)
Summary of the method: as §1

[14] = system: PPARg DBDmut IVT, anti-PPARg (DBD mutation: PPARg1 K132A/R137A, NR concentration 270 nM)
Summary of the method: as §1

[15] = system: PPARg homodimer (NR concentration 180 nM)
Summary of the method: as §1

[16] = system: PXR:RXRa (NR concentration 270 nM, RXRa partner concentration 90 nM)
Summary of the method: as §1

[17] = system: PXR homodimer (NR concentration 270 nM)
Summary of the method: as §1

[18] = system: RARa:RXR (NR concentration 270 nM, RXRa partner concentration 90 nM)
Summary of the method: as §1

[19] = system: RARa homodimer (NR concentration 270 nM)
Summary of the method: as §1

[20] = system: RARb:RXRa (NR concentration 270 nM, RXRa partner concentration 90 nM)
Summary of the method: as §1

Sequence | PBM binding z-score [1] | PBM binding z-score [2] | PBM binding z-score [3] | PBM binding z-score [4] | PBM binding z-score [5] | PBM binding z-score [6] | PBM binding z-score [7] | PBM binding z-score [8] | PBM binding z-score [9] | PBM binding z-score [10] | PBM binding z-score [11] | PBM binding z-score [12] | PBM binding z-score [13] | PBM binding z-score [14] | PBM binding z-score [15] | PBM binding z-score [16] | PBM binding z-score [17] | PBM binding z-score [18] | PBM binding z-score [19] | PBM binding z-score [20]
ACTCGGAGGACAAAGGTCACAGCTACGCCAGTGA | 5.25 | 5.76 | 3.07 | 4.75 | 0.774 | 5.97 | 9.11 | 7.86 | 6.87 | 8.74 | 1.61 | 4.71 | 0.569 | -0.0483 | 5.62 | 5.5 | 0.867 | 6.75 | 3.36 | 5.12
ATCGAATGGTCGAAGGTGAGTATACCCACCCGAA | -0.229 | -0.228 | -0.451 | -0.362 | -0.158 | 0.153 | 1.07 | 1.34 | 0.48 | 1.31 | -0.883 | 0.182 | 0.483 | 0.223 | 0.138 | -0.0379 | -0.408 | 0.334 | 0.141 | –
CAAACTAGGTCACAGAGGTCAAACTCCGTGCGTA | 7.52 | 6.77 | 8.67 | 6.55 | 2.84 | 6.69 | 10.2 | 8.44 | 7.14 | 8.85 | 8.63 | 8.81 | 2.84 | 2.43 | 5.38 | 6.91 | 12.1 | 7.81 | 3.49 | 5.52
ACTAGTTGGTAAGCTGAGGTCACACACAATTCGG | 2.58 | 3.17 | 2.68 | 3.35 | 0.606 | 3.57 | 1.54 | 1.96 | 0.653 | 1.13 | 0.595 | 1.93 | 1 | 0.246 | 2.25 | 4.72 | 1.85 | 4.42 | 1.2 | –
CCGACTGGGCCATTCAGAGGTCATTGATCATATG | 2.92 | 4.38 | 6.59 | 3.54 | -0.323 | 3.44 | 1.4 | 2.29 | 0.268 | 1.42 | 3.29 | 2.53 | -0.872 | -0.8 | 3.14 | 4.88 | 2.75 | 4.62 | -0.131 | –
CTTAGTTGGTCAAGGTCACACACGCTATAGGTAC | 4.69 | 4.17 | 2.15 | 4.03 | 1.14 | 4.51 | 4.28 | 4.71 | 2.33 | 3.77 | 4 | 4.92 | 0.864 | 1.4 | 2.76 | 4.35 | 2.79 | 4.4 | 2.07 | 4.35
TATCCTAGGTCAGATCGGGCCAGTATACGCTATA | 2.81 | 3.67 | 2.41 | 2.2 | 1.81 | 2.49 | 1.46 | 2.04 | 0.691 | 1.56 | 2.51 | 3.41 | 1.32 | 1.4 | 1.11 | 1.82 | 0.14 | 1.8 | 0.0561 | 3.33
